The panel holds about 83,000 compounds, 20% with a hit somewhere; the sample as a whole holds those more often.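 The test compound was applied at a single concentration to cells in 96-well plates for 48 hours, and percent growth was recorded.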 Calls of active or inactive are those of the source. The calls were made as follows: active = growth percent below 10; inactive = the rest.

The test system of the first assay is IGROV1 ovarian. In words: NCI-60 one-dose screen, 48 h (100 = growth as untreated, 0 = no growth, -100 = all killed). The conditions noted are these: 10 µM unless noted.
On to `CC1=CC[C@@H]2CC[C@]3(C)[C@H](CC[C@@H]4[C@@]5(C)CCCNC(C)(C)[C@@H]5CC[C@]43C)[C@H]2[C@@H]1C`, for which the growth is 40.5% (inactive).

For the compound `Fc1ccc(C2CC(c3cccc(Nc4ccncc4)c3)=NN2c2ccccc2)cc1` (stereo unspecified), the growth is 44% (inactive).

Consider `Cc1ccc(C(=O)Nc2ccccc2C(=O)N/N=C(\c2ccccc2)c2ccccn2)cc1`, for which the growth was 24% (inactive).

As to `COc1cc(/C=C/C(=O)c2c(C)oc3nc[nH]c(=O)c23)ccc1O`, the growth was 100% (inactive).

As for `CS(=O)(=O)Nc1cc(-c2ccc3ncnc(Nc4ccc5[nH]ncc5c4)c3c2)cnc1Cl`, the growth is 42.5% (inactive).

Take `COc1ccc(-c2ncc(-c3ccccc3)[nH]2)cc1OC`: the growth was 119% (inactive).

On to `O=C1Nc2cc(-c3ccncc3)ccc2/C1=C/c1ccc[nH]1`, for which the growth is 80.8% (inactive).

With `Nc1c(C(=O)Nc2ccc(Cl)cc2)cc(-c2nc3ccccc3s2)c(=O)n1NS(=O)(=O)c1ccc(Cl)cc1`, the growth was 97.4% (inactive).

Consider `CCOc1cc(CNc2ccc(N3CCOCC3)c(C(=O)O)c2)ccc1OC`, for which the growth is 103% (inactive).

Consider `Cc1ccc(C2CC(c3cccc(Nc4ccncc4)c3)=NN2c2cc(Cl)cc(Cl)c2)cc1` (stereo unspecified), for which the growth is 15.3% (inactive).

Turning to `COc1ccc(/C(C)=N/NC(=O)CSc2nc3ccccc3c(=O)n2Cc2ccc(S(N)(=O)=O)cc2)c(OC)c1`, the growth is 104% (inactive).

On to `COc1ccc(C(=O)c2cc(C)c(OC)c(C)c2)c(OC)c1N(C(=O)C(Cl)Cl)C(=O)C(Cl)Cl`, for which the growth is 31.3% (inactive).

For the compound `Cc1ccccc1-c1cc(Cc2ccc(F)cc2)c(=O)[nH]n1`, the growth was 97.4% (inactive).

With `CCCC1C(C(=O)OCC)=C(N)Oc2cc(O)ccc21` (stereo unspecified), the growth is 76.4% (inactive).

As to `COc1c(Cl)cc(Cl)c2ccc(C=C3C(=O)N(C)C(=O)N(C)C3=O)nc12`, the growth was 114% (inactive).

Take `O=C1Nc2ccccc2/C1=N/c1nc(-c2ccc(Cl)cc2)cs1`: the growth was 66.7% (inactive).

`COC(=O)Nc1nc2ccc(C(=O)c3cccc(I)c3)cc2[nH]1`: the growth was 14.9% (inactive).

For `O=C(Nc1ccc(Nc2ncccn2)cc1)NC1C=c2ccccc2=CC1` (stereo unspecified), the growth is 106% (inactive).

For `CNC(=O)c1c(NC(=O)c2ccc(C(C)C)cc2)sc2c(CN(C)C)c(O)ccc12`, the growth was 90.5% (inactive).

Regarding `COc1ccc(Cc2nc3cc(OC)c(OC)cc3c(=O)[nH]2)cc1`, the growth is 65.7% (inactive).

As for `O=C1c2cccnc2C(=O)c2nc3cc(N4CCN(C5CC5)CC4)ccc3nc21`, the growth is -13.8% (active).

Turning to `CCOC(=O)N1CCN(CCCCl)CC1`, the growth was 97.1% (inactive).

Regarding `O=C(OCc1nc2nc(Cl)nc(N3CCOCC3)c2[nH]1)n1ccnc1`, the growth is 2.36% (active).

Regarding `COc1ccc(C(=O)c2cc3c(N)c(C(=O)Nc4cccc(Cl)c4C)sc3nc2C)cc1`, the growth was 24.8% (inactive).

As to `O=C(OC(OC(=O)c1cc(Cl)cc(Cl)c1)c1cccc2ccccc12)c1ccccc1` (stereo unspecified), the growth was 96.5% (inactive).

Consider `CN(Cc1ccccc1)c1nc(Cl)c(C2CC(c3ccc(Cl)cc3)=Cc3[nH][nH]c(=O)c32)s1` (stereo unspecified), for which the growth was 88.1% (inactive).

Turning to `COc1ccc(NC(=O)c2sc3nc(C)c(C(=O)CCc4cccc(OC)c4)cc3c2N)cc1`, the growth is 75.8% (inactive).

For `O=S(=O)(NCCCNc1nccc(-c2c(-c3cccc(O)c3)nc3occn23)n1)c1ccc(F)cc1`, the growth is 76.2% (inactive).

For `CC(=O)N1c2ccccc2NC2=C(C(=O)N(Cc3ccccc3)C2(C)C)C1c1ccco1` (stereo unspecified), the growth is 26.8% (inactive).

With `C#Cc1cccc(NC(=O)Nc2ccc(NC(=O)CCl)cc2)c1`, the growth was -88% [8.25 µM] (active).

With `COc1cc(COC(=O)CCCCC[P+](c2ccccc2)(c2ccccc2)c2ccccc2)c(OC)c2c1OCO2`, the growth was 28.6% (inactive).

Turning to `Cc1c([N+](=O)[O-])cc(C(C)(C)C)cc1[N+](=O)[O-]`, the growth was 112% (inactive).

As to `Clc1nc(Cl)c2ncn(CC3(Cn4cnc5c(Cl)nc(Cl)nc54)COC3)c2n1`, the growth was -93.3% (active).

As to `COc1cc2nc(-c3ccc(C(F)(F)F)cc3)cc(OCCCN3CCC(O)CC3)c2cc1OC`, the growth was 27.2% (inactive).

As for `COc1cc(Nc2cc(O)c3c(=O)cc(-c4ccccc4)oc3c2)cc(OC)c1`, the growth is 42.1% (inactive).

Turning to `C[C@]12C[C@H]1CC[C@]1(C)[C@@H]2CC[C@@]23C[C@H](CC[C@H]21)[C@@](O)(CO)C3`, the growth is 104% (inactive).

In the case of `Cc1nc2sc(C(=O)Nc3ccccc3)c(N)c2cc1C(=O)c1ccc(C(F)(F)F)cc1`, the growth is 101% (inactive).

With `N#CSCC1CC(O)(c2ccccc2)C(c2ccccc2)C(c2ccc(F)cc2)O1` (stereo unspecified), the growth is 17.1% (inactive).

The subject of a further assay is OVCAR-3 ovarian. Described as above. The conditions noted are these: 10 µM unless noted.
For the compound `CC1=CC[C@@H]2CC[C@]3(C)[C@H](CC[C@@H]4[C@@]5(C)CCCNC(C)(C)[C@@H]5CC[C@]43C)[C@H]2[C@@H]1C`, the growth was -28.9% (active).

On to `Fc1ccc(C2CC(c3cccc(Nc4ccncc4)c3)=NN2c2ccccc2)cc1` (stereo unspecified), for which the growth was 64% (inactive).

Regarding `Cc1ccc(C(=O)Nc2ccccc2C(=O)N/N=C(\c2ccccc2)c2ccccn2)cc1`, the growth is 22.5% (inactive).

In the case of `COc1cc(/C=C/C(=O)c2c(C)oc3nc[nH]c(=O)c23)ccc1O`, the growth is 108% (inactive).

Consider `CS(=O)(=O)Nc1cc(-c2ccc3ncnc(Nc4ccc5[nH]ncc5c4)c3c2)cnc1Cl`, for which the growth was 59.2% (inactive).

Turning to `COc1ccc(-c2ncc(-c3ccccc3)[nH]2)cc1OC`, the growth is 103% (inactive).

Take `O=C1Nc2cc(-c3ccncc3)ccc2/C1=C/c1ccc[nH]1`: the growth is 85.2% (inactive).

As for `Nc1c(C(=O)Nc2ccc(Cl)cc2)cc(-c2nc3ccccc3s2)c(=O)n1NS(=O)(=O)c1ccc(Cl)cc1`, the growth was 105% (inactive).

As to `CCOc1cc(CNc2ccc(N3CCOCC3)c(C(=O)O)c2)ccc1OC`, the growth is 105% (inactive).

Regarding `Cc1ccc(C2CC(c3cccc(Nc4ccncc4)c3)=NN2c2cc(Cl)cc(Cl)c2)cc1` (stereo unspecified), the growth is 61.7% (inactive).

Consider `COc1ccc(/C(C)=N/NC(=O)CSc2nc3ccccc3c(=O)n2Cc2ccc(S(N)(=O)=O)cc2)c(OC)c1`, for which the growth was 111% (inactive).

Turning to `COc1ccc(C(=O)c2cc(C)c(OC)c(C)c2)c(OC)c1N(C(=O)C(Cl)Cl)C(=O)C(Cl)Cl`, the growth is -13.4% (active).

Take `Cc1ccccc1-c1cc(Cc2ccc(F)cc2)c(=O)[nH]n1`: the growth is 104% (inactive).

Consider `CCCC1C(C(=O)OCC)=C(N)Oc2cc(O)ccc21` (stereo unspecified), for which the growth was 96.6% (inactive).

On to `COc1c(Cl)cc(Cl)c2ccc(C=C3C(=O)N(C)C(=O)N(C)C3=O)nc12`, for which the growth is 104% (inactive).

Turning to `O=C1Nc2ccccc2/C1=N/c1nc(-c2ccc(Cl)cc2)cs1`, the growth was 64.9% (inactive).

For the compound `COC(=O)Nc1nc2ccc(C(=O)c3cccc(I)c3)cc2[nH]1`, the growth was -5.1% (active).

`O=C(Nc1ccc(Nc2ncccn2)cc1)NC1C=c2ccccc2=CC1` (stereo unspecified): the growth is 107% (inactive).

On to `CNC(=O)c1c(NC(=O)c2ccc(C(C)C)cc2)sc2c(CN(C)C)c(O)ccc12`, for which the growth is 99.3% (inactive).

For the compound `COc1ccc(Cc2nc3cc(OC)c(OC)cc3c(=O)[nH]2)cc1`, the growth is 78.9% (inactive).

As for `O=C1c2cccnc2C(=O)c2nc3cc(N4CCN(C5CC5)CC4)ccc3nc21`, the growth is -1.56% (active).

In the case of `CCOC(=O)N1CCN(CCCCl)CC1`, the growth is 119% (inactive).

In the case of `O=C(OCc1nc2nc(Cl)nc(N3CCOCC3)c2[nH]1)n1ccnc1`, the growth was -84.9% (active).

Turning to `COc1ccc(C(=O)c2cc3c(N)c(C(=O)Nc4cccc(Cl)c4C)sc3nc2C)cc1`, the growth was -5.77% (active).

Take `O=C(OC(OC(=O)c1cc(Cl)cc(Cl)c1)c1cccc2ccccc12)c1ccccc1` (stereo unspecified): the growth was 97.6% (inactive).

Turning to `CN(Cc1ccccc1)c1nc(Cl)c(C2CC(c3ccc(Cl)cc3)=Cc3[nH][nH]c(=O)c32)s1` (stereo unspecified), the growth was 95% (inactive).

With `COc1ccc(NC(=O)c2sc3nc(C)c(C(=O)CCc4cccc(OC)c4)cc3c2N)cc1`, the growth was 26.1% (inactive).

Regarding `O=S(=O)(NCCCNc1nccc(-c2c(-c3cccc(O)c3)nc3occn23)n1)c1ccc(F)cc1`, the growth was 96.8% (inactive).

As to `CC(=O)N1c2ccccc2NC2=C(C(=O)N(Cc3ccccc3)C2(C)C)C1c1ccco1` (stereo unspecified), the growth is -7.66% (active).

For `C#Cc1cccc(NC(=O)Nc2ccc(NC(=O)CCl)cc2)c1`, the growth was -88% [8.25 µM] (active).

`COc1cc(COC(=O)CCCCC[P+](c2ccccc2)(c2ccccc2)c2ccccc2)c(OC)c2c1OCO2`: the growth is 48.7% (inactive).

Turning to `Cc1c([N+](=O)[O-])cc(C(C)(C)C)cc1[N+](=O)[O-]`, the growth is 101% (inactive).

With `Clc1nc(Cl)c2ncn(CC3(Cn4cnc5c(Cl)nc(Cl)nc54)COC3)c2n1`, the growth is -93.3% (active).

On to `COc1cc2nc(-c3ccc(C(F)(F)F)cc3)cc(OCCCN3CCC(O)CC3)c2cc1OC`, for which the growth is 64% (inactive).

With `COc1cc(Nc2cc(O)c3c(=O)cc(-c4ccccc4)oc3c2)cc(OC)c1`, the growth was 0.368% (active).

In the case of `C[C@]12C[C@H]1CC[C@]1(C)[C@@H]2CC[C@@]23C[C@H](CC[C@H]21)[C@@](O)(CO)C3`, the growth is 111% (inactive).

In the case of `Cc1nc2sc(C(=O)Nc3ccccc3)c(N)c2cc1C(=O)c1ccc(C(F)(F)F)cc1`, the growth is 110% (inactive).

Consider `N#CSCC1CC(O)(c2ccccc2)C(c2ccccc2)C(c2ccc(F)cc2)O1` (stereo unspecified), for which the growth was -84.2% (active).
